This is an account of results in ChEMBL document CHEMBL1157539, “Thousands of chemical starting points for antimalarial lead identification” (Nature, 2010).

One may read the Inhibition as the share of the control response that was lost under treatment. Read a low Inhibition as a response near the control.

For this assay, the system named is HepG2. Nature of the assay: GSK_TCMDC: Percent inhibition of human HepG2 cell line. Test compounds present at 10uM. It is filed as functional.
The compound `Cc1nc2nc(N)nc(N)c2c(C)c1Cc1ccccc1I.Cl` yielded an Inhibition of 63%. As to `Br.CCc1ccc(OCCCON2C(=N)N=C(N)NC2(C)C)cc1`, the Inhibition is on record as 64%. For `CN(Cc1ccc(-c2ccc(C(F)(F)F)cc2)cc1)C(=O)Cn1c(CCc2cccc(F)c2F)nc(=O)c2ccc(N3CCN(CCN4CCCCC4)CC3)nc21.O=C(O)C(O)C(O)C(=O)O`, the Inhibition is recorded as 100%. As to `CCOC(=O)c1c[nH]c2c(sc3cc(OC)ccc32)c1=O`, the Inhibition is reported as 0%. `Cn1nccc1C(=O)NCCNCc1cccc(-c2ccc(-c3nc4cc(C(F)(F)F)ccc4[nH]3)cc2)c1.O=C(O)C(F)(F)F` had an Inhibition of 51%. Regarding `Cc1noc(-c2ccccc2)c1NC(=O)NC1CCN(CCCCCNC(=O)/C=C/c2ccc(Cl)c(Cl)c2)CC1`, the Inhibition was 0%. In the case of `COc1ccc2ncc(F)c(CCN3CCC(NCc4cc(C)c5c(c4)OCCO5)CC3)c2n1.Cl` it was 20%; in that of `CCCN(Cc1nnc(-c2cccs2)o1)C(=O)CSc1nnnn1-c1cc(C)cc(C)c1`, 2%; in that of `Cc1nnsc1C(=O)Nc1cccc(-c2csc(-c3nc4ccccc4[nH]3)c2)c1`, 51%. Take `Cl.O=C(Nc1ccnc2ccccc12)NC1CCN(Cc2ccccc2)CC1`: the Inhibition turned out to be 18%. The compound `O=C(Nc1cccc(CN2CCCN(Cc3ccc(O)cc3)CC2)c1)c1cccc(Cl)c1.O=C(O)C(F)(F)F` showed an Inhibition of 10%. For the compound `CC(=O)Nc1ccc(CN(Cc2cccc(OC(C)(C)C)c2)Cc2ccc3c(c2)OCCO3)cc1`, the Inhibition is on record as 0%.

As for `Br.C[C@@H](COc1ccc(-c2ccccc2)cc1)CON1C(N)=NC(N)=NC1(C)C`, the Inhibition was determined as 62%. Compound `O=C(NCCN1CCC(NC(=O)c2ccc(-c3ccccn3)s2)CC1)c1cccc(C(F)(F)F)c1.O=C(O)C(F)(F)F` returned an Inhibition of 4%. As for `N#Cc1cccc(C(O)CN(Cc2ccccc2)Cc2ccccc2)c1` (stereo not given), the Inhibition stood at 12%. Take `COc1ccccc1N1CCN(C(C(=O)NCc2cccc(F)c2)c2ccc(C)cc2)CC1` (stereo not given): the Inhibition is recorded as 4%. As for `Cc1cccc2nc(-c3ccc(-c4cccc(NC(=O)NCc5cccc(F)c5)c4)s3)[nH]c12`, the Inhibition is 24%. In the case of `O=C(Nc1cccc(CN2CCCN(Cc3ncc[nH]3)CC2)c1)c1cc2ccccc2s1.O=C(O)C(F)(F)F` it was 22%; in that of `O=C(Nc1ccc(OC2CCN(Cc3ccc(F)cc3)C2)c(Cl)c1)c1ccc(F)cc1.O=C(O)C(F)(F)F` (stereo not given), 10%. As to `Cc1ccc(NC(=O)c2ccc3ncccc3c2)cc1OC1CCN(CCC(C)C)CC1.O=C(O)C(F)(F)F`, the Inhibition is recorded as 2%. In the case of `COc1ccc(-c2cccc(NC(=O)c3ccc(C#N)cc3)c2)cc1CN(C)CCN(C)C.O=C(O)C(F)(F)F`, the Inhibition amounted to 14%.

Compound `CC(C)(C)c1ccc(CNC(=O)COc2ccc(-c3nnc(-c4cccc([N+](=O)[O-])c4)o3)cc2[N+](=O)[O-])cc1` registered an Inhibition of 10%. `N#Cc1cc(C(=O)Nc2ccccc2)c(N)nc1SCC(=O)Nc1ccc(Br)cc1` gave an Inhibition of 11%. `COc1ccc(Cn2c(Nc3cccc(C(F)(F)F)c3)nc3cc(C(=O)NCCN4CCCC4)ccc32)cc1Cl` had an Inhibition of 11%. Regarding `O=C(/C=C/c1cccc(Cl)c1)N1CCC(C(O)CN2CCC3(CC2)CN(C(=O)/C=C/c2cccc(Cl)c2)c2ccccc23)CC1` (stereo not given), the Inhibition is on record as 34%. `CC(C)C[C@H](NC(=O)c1ccc(F)cc1)C(=O)N[C@H](/C=N/NC(=O)c1ccccc1)CCc1ccccc1` showed an Inhibition of 1%. With `COc1c(C2CCN(CCCCNC(=O)c3noc(-c4ccc(C#N)cc4)n3)CC2)ccc2c1CCCC2` the figure was 32%. Turning to `Cc1ccc(Nc2nc(C)cc(Nc3cccc(C#N)c3)n2)cc1`, the Inhibition was found to be 14%. `CC(CN(C)C)C(=O)Nc1cccc(-c2ccc(-c3nc4ccccc4[nH]3)s2)c1` (stereo not given) had an Inhibition of 13%. `Cc1ccc(S(=O)(=O)N(C)c2ccccc2C(=O)Nc2ccccc2Oc2ccccc2)cc1` came in with an Inhibition of 5%. `COc1cc(NCCCNCc2cn(Cc3cc(Br)cc(Br)c3)c3ccccc23)nc2ccccc12` came in with an Inhibition of 99%.

For `O=C(Cc1ccccc1)NC(c1ccccc1)c1ccc2cccnc2c1O` (stereo not given), the Inhibition is reported as 49%.

Consider `Cc1cc(NCCc2ccccc2)nc(NC(=N)Nc2ccc(Cl)cc2)n1`, for which the Inhibition is 7%. In the case of `CCCCCCN1CCC(NCc2ccc(C(F)(F)F)cc2)CC1.O=C(O)C(F)(F)F` it was 11%; in that of `Cc1ccc([S+]([O-])Cc2ccc(Cl)cc2)cc1` (stereo not given), 8%. Turning to `Cc1[nH]cnc1-c1cccc(NC(=O)c2cc3ccccc3s2)c1`, the Inhibition amounted to 5%. For `N#Cc1ccc(N2CCN(Cc3cccc(-c4cccc(-c5nc6cc(C(F)(F)F)ccc6[nH]5)c4)c3)CC2)nc1.O=C(O)C(F)(F)F`, the Inhibition was 15%. `CCC[C@@H]([C@@H](CC1CCCCC1)C(=O)N[C@H](C(=O)Nc1nccs1)C(C)(C)SCCNC(=O)OCC)N(O)C=O`: the Inhibition turned out to be 45%. As for `CN1CCC(C(=O)N(Cc2ccc(-c3ccc(CNCCc4ccc(S(C)(=O)=O)cc4)cn3)cc2)Cc2ccc3c(c2)OCO3)CC1.O=C(O)C(F)(F)F`, the Inhibition turned out to be 16%.

Turning to `Nc1nc(N)c2c(ccc3c2ccn3C2C=CCCC2)n1` (stereo not given), the Inhibition amounted to 68%.
